Compound activity (PubChem)
In the library only some 4.1% were active in any assay of this set; here they are far more common.
DAX1 inh-1: DAX1 (NR0B1) inhibition, primary screen. inhibition, % at 6.8 µM. AID 652010. HEK293T StAR-luciferase reporter, SF-1/DAX-1 repression relief. 370,000 compounds, 1.1% hits;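 active = inhibition above the mean over all tested compounds plus 3 SD, cut at about 3.6% in these data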;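 also: higher inhibition means more luminescence from relief of DAX-1 repression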
hcDAF-12 act: activates DAF-12 receptor from parasite H. contortus; HEK293 hcDAF-12 lit1-tk-luc reporter, luminescence; 0% DMSO, 100% Δ7-dafachronic acid; AID 652067; activation, % at 6.8 µM; 370,000 compounds, 1.4% hits;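 active = activation above the mean of all tested compounds plus 3 SD, cut at about 5.5% in these data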
DAX1 inh-2: inhibits human nuclear receptor DAX1; P51843; HEK293 Gal4-DAX1 luciferase reporter, luminescence; inhibition, % at 6.75 µM; 340,000 compounds, 0.99% hits; AID 504766;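 active = inhibition above the mean over all tested compounds plus 3 SD, cut at about 4.2% in these data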;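 also: inhibition shows as a rise in luminescence from relieved DAX1 repression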
Target sequence (P51843 207-470 limits assumed): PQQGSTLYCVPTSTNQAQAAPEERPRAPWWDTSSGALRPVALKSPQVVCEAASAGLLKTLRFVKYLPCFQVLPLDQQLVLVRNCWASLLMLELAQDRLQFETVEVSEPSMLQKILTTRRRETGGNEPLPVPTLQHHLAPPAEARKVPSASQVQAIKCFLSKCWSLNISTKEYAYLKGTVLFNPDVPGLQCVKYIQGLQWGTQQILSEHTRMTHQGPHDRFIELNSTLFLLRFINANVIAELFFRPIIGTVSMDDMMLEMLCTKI
ssDAF12 agonist: activates DAF-12 receptor from parasite S. stercoralis; HEK293 ssDAF-12/GRIP1 lit1-tk-luc reporter, luminescence; % of 3 µM dafachronic acid response; activation, % at 6.8 µM; 370,000 compounds, 1% hits;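 active = activation above the mean over all tested compounds plus 3 SD, cut at about 0.9% in these data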
hgDAF-12 ag: agonists of H. glycines DAF-12 nuclear receptor | AID 687014 | 370,000 compounds, 1.8% hits | HEK293 GAL4-hgDAF12 UAS-luciferase reporter, agonist luminescence; normalized to butyrate control | activation, % at 6.8 µM;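 active = activation above a cutoff set at the mean of all screened compounds plus 3 SD, cut at about 10% in these data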
hgDAF12 ag: hgDAF-12 agonism, confirmation assay; shares compounds with hgDAF-12 ag; AID 743050; 3,300 compounds, 80% hits; activation, % at 6.8 µM; HEK293 GAL4-hgDAF12 luciferase reporter, agonist mode; percent of butyrate response;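 active = mean activation over triplicate wells above the hit cutoff derived from the earlier primary screen, cut at about 11% in these data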
LXR ag 2: activates human LXR-beta, counter-screen for DAF-12 agonists; shares compounds with hgDAF-12 ag; HEK293 Gal4-LXR luciferase reporter, 24 h; activation, % at 6.8 µM; 3,300 tested, under 10 active;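 active = mean activation of the triplicate above a set limit carried over from the primary screen, none filed active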
Each line names hits and unclear results; the compound was inactive in the other large screens (follow-up assays come after a bar, where shown).

CC(C)(C)N(Cc1cn(CC2CCCCC2)nn1)S(=O)(=O)c1ccccc1Br	none (no result: DAX1 inh-2)
Cc1ccc(C2=N/C(=C\N3CCCCC3)C(=O)O2)cc1	hcDAF-12 act 6.4, hgDAF-12 ag 14.3 | hgDAF12 ag inactive | LXR ag 2 inactive
COc1ccc(NC(=O)CSc2nnc3n2CCCCC3)cc1OC	none
CN(C)/C=N/c1nc(-c2ccc3ccccc3c2)cs1	DAX1 inh-2 5.0, hgDAF-12 ag 18 | hgDAF12 ag 12 | LXR ag 2 inactive
O=C(N/N=C/c1ccco1)c1cc(-c2ccc3ccccc3c2)n[nH]1	hgDAF-12 ag 15 | hgDAF12 ag inactive | LXR ag 2 inactive
CCOc1cccc(C(=O)NC(=S)Nc2ccccc2)c1	hgDAF-12 ag 19 | hgDAF12 ag 16 | LXR ag 2 inactive
Cc1ccc(-c2nnc3n2N=C(c2ccc4ccccc4c2)CS3)cc1	none (no result: DAX1 inh-2)
CC(=O)c1cccc(NC(=S)NC(=O)c2ccc(C)cc2)c1	DAX1 inh-1 4.0, hgDAF-12 ag 15 | hgDAF12 ag 15 | LXR ag 2 inactive
COC(=O)c1ccccc1NC(=O)C1CC=CCC1C(=O)O (centres undefined)	none
COc1cccc(C(=O)NCCSc2ccc(F)cc2)c1	hgDAF-12 ag 14 | hgDAF12 ag 12 | LXR ag 2 inactive
O=C(NN1C(=O)c2ccccc2NC1c1ccco1)c1ccc([N+](=O)[O-])cc1 (centres undefined)	hgDAF-12 ag 18 | hgDAF12 ag inactive | LXR ag 2 inactive
O=[N+]([O-])c1cccc(-n2nnnc2CN2CCCC2)c1	none
O=C(COc1ccc(Br)cc1Br)NC(=S)N1CCCc2ccccc21	none (no result: DAX1 inh-1, hcDAF-12 act, ssDAF12 agonist, hgDAF-12 ag)
CC(=O)c1cccc(NC(=O)c2ccc(-c3ccccc3[N+](=O)[O-])o2)c1	hgDAF-12 ag 14.5 | hgDAF12 ag 12.6 | LXR ag 2 inactive
Cc1cccc(NS(=O)(=O)Cc2ccccc2)c1C	none
c1cncc(-c2nc(-c3ccc4c(c3)OCCO4)cs2)c1	hcDAF-12 act 5.8, DAX1 inh-2 4.6, hgDAF-12 ag 15 | hgDAF12 ag 16 | LXR ag 2 inactive
NC(=O)CSc1nnnn1-c1cccc(Cl)c1	none
O=C(c1ccc(F)cc1)C1CCN(c2ncnc3sccc23)CC1	none (no result: DAX1 inh-1, DAX1 inh-2)
CO[C@H]([C@H](C)/C=C/N(C)C=O)[C@@H](C)C(O)CC[C@H](C)[C@H](O)[C@H](C)[C@H]1OC(=O)/C=C/C(C)=C/C[C@H](O)C[C@@H]2C=CC[C@@H](C[C@H](OC)[C@@]3(CO3)[C@@H](OC)C[C@@H](OC)[C@@H]1C)O2 (some centres undefined)	none (no result: DAX1 inh-1, DAX1 inh-2)
Cc1ccc(C(=O)OCC(=O)NCc2cccs2)c(C)c1	hgDAF-12 ag 14.5 | hgDAF12 ag inactive | LXR ag 2 inactive
Cc1ccc(C(=O)CNc2ccc(C)c(Cl)c2)cc1	none
O=C(COC(=O)c1ccccc1C(=O)c1ccccc1)NCc1ccc(F)cc1	hgDAF-12 ag 16 | hgDAF12 ag inactive | LXR ag 2 inactive
Cc1nn(CCC(=O)NNC(=O)Nc2ccccc2)c(C)c1[N+](=O)[O-]	none (no result: DAX1 inh-2)
COc1cc(/C=N/N2CCOCC2)ccc1OCc1ccccc1	hgDAF-12 ag 18 | hgDAF12 ag inactive | LXR ag 2 inactive
O=C(Nc1ccc(N2CCOCC2)c(Cl)c1)c1cccc(F)c1	hgDAF-12 ag 14 | hgDAF12 ag 16 | LXR ag 2 inactive
O=C(/C=C/c1ccc(Br)cc1)NC(=O)c1ccccc1O	hgDAF-12 ag 13 | hgDAF12 ag 12 | LXR ag 2 inactive
CCC(CO)Nc1cccc2c1S(=O)(=O)N(Cc1cn(Cc3cccc(F)c3)nn1)Cc1ccccc1O2 (centres undefined)	none (no result: DAX1 inh-2)
O=C(NC1CCCCN(Cc2ccc(Cl)cc2)C1=O)c1cccc(F)c1 (centres undefined)	none (no result: DAX1 inh-2)
Cn1nnc2cc(C(=O)Nc3ccc4ccccc4c3)ccc21	hgDAF-12 ag 15 | hgDAF12 ag 17 | LXR ag 2 inactive
O=C(O)c1ccc(N/N=C/C2=Cc3ccccc3OC2)cc1	DAX1 inh-1 4.1, DAX1 inh-2 11, hgDAF-12 ag 19 | hgDAF12 ag 16 | LXR ag 2 inactive
COc1ccc(C2=NOC(CNC(N)=S)C2)cc1 (centres undefined)	DAX1 inh-2 4.5, hgDAF-12 ag 13.5 | hgDAF12 ag 15.5 | LXR ag 2 inactive
O=C(Cc1c(F)cccc1Cl)N(Cc1ccccc1)c1ccccn1	none
Nc1nnc(-c2ccc(Cl)cc2Cl)s1	hgDAF-12 ag 15.2 | hgDAF12 ag inactive | LXR ag 2 inactive
O=C(NNC(=S)Nc1ccc(Cl)cc1)c1cccs1	hgDAF-12 ag 14 | hgDAF12 ag inactive | LXR ag 2 inactive
Cc1ccc(C(=O)N/N=C2\CCc3ccccc32)c(C)c1	hgDAF-12 ag 15.2 | hgDAF12 ag 13.6 | LXR ag 2 inactive
O=C(NCCc1ccccc1)NC1CCCCC1	hgDAF-12 ag 14.3 | hgDAF12 ag inactive | LXR ag 2 inactive
COC(=O)COc1ccc2c(=O)c(-c3ccccc3)coc2c1	none
CC(=O)CC[C@@H]1CC[C@]2(CCCN(C(=O)c3ccccc3)C2)O1	none (no result: DAX1 inh-2)
Cc1nn(-c2ccccc2)cc1C(=S)Nc1ccccc1	hgDAF-12 ag 14 | hgDAF12 ag inactive | LXR ag 2 inactive
CN(C1CCCCC1)S(=O)(=O)c1ccc2c(c1)c(=O)c(C(=O)NCCN1CCCC1)cn2C	none
CC1(C)CC2CN(Cc3ccccc3)S(=O)(=O)N2C1 (centres undefined)	none (no result: DAX1 inh-1, DAX1 inh-2)
CC(COc1cccc([N+](=O)[O-])c1)CN1CCC(C(O)(c2ccccc2)c2ccccc2)CC1 (centres undefined)	none (no result: DAX1 inh-2)
CCn1ccc(C(=O)Nc2cccc(Cl)c2)n1	hgDAF-12 ag 15 | hgDAF12 ag inactive | LXR ag 2 inactive
CCCn1c(=O)c2c(nc(Br)n2CCC)n(C)c1=O	none
Cc1ncoc1C(=O)N1CCCC(C(=O)c2ccc(-c3ccccc3)cc2)C1 (centres undefined)	none
O=C(Nc1csc([N+](=O)[O-])c1)Nc1ccccc1Cl	none
C[N+](C)(C)CC(=O)N1CCN(c2ccc3ccccc3n2)CC1	none
N#CC1CC(c2ccccc2)Nc2cc(Cl)ccc2N1 (centres undefined)	hcDAF-12 act 6.0, hgDAF-12 ag 20 | hgDAF12 ag 13 | LXR ag 2 inactive
CCCC(CCC)=NNC(=O)c1ccccc1F	hgDAF-12 ag 16 | hgDAF12 ag inactive | LXR ag 2 inactive
COc1ccc(Nc2nc(N)c([N+](=O)[O-])c(NCCO)n2)cc1	none (no result: DAX1 inh-2)
NC(=O)c1cccnc1Nc1cccc([N+](=O)[O-])c1	DAX1 inh-2 4.3, hgDAF-12 ag 14.3 | hgDAF12 ag inactive | LXR ag 2 inactive
COc1ccccc1Cc1c(-c2cccc(Cl)c2)nc2ccc(C)cn12	hgDAF-12 ag 15 (no result: DAX1 inh-2) | hgDAF12 ag inactive | LXR ag 2 inactive
CCN(CC)S(=O)(=O)c1ccc(NC=C(C#N)C#N)cc1	none
CC(O)CNc1nc2sc3c(c2c(=O)n1Cc1ccco1)CCCCC3 (centres undefined)	none
CN(C)CCCNC(=S)N(CCCO)Cc1cc2cc3c(cc2[nH]c1=O)OCO3	hgDAF-12 ag 16 | hgDAF12 ag inactive | LXR ag 2 inactive
